APE1 inh – inhibitors of human APE1 endonuclease; 350,000 tested, 0.35% active; recombinant APE1, TAMRA/BHQ-2 abasic DNA cleavage fluorescence; AID 2517; P27695; Potency, µM (top dose mostly 65.8 µM), for the others: at the highest dose activity change, negative = inhibition, usual class: inhibitors;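 further: plate controls were vehicle for no effect and reference inhibitor for full effect; nearly all actives have a fitted effect of over 55% in size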
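Measures dequenching upon AP-site incision of a 5'-TAMRA/3'-BHQ-2 THF-containing duplex, 50 nM; human APE1 0.75 nM after 15 min room-temperature exposure to compound; kinetic three-point read at one-minute spacing.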
BLM inh – blocks DNA unwinding by human BLM helicase; recombinant BLM DNA unwinding, fluorescence dequenching; Potency, µM (titrated, usually from 56.1 µM), inactives show at the highest dose activity change, negative = inhibition, actives largely listed as inhibitors; 350,000 tested, 0.2% active; AID 2528;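 further: plate controls were vehicle for no effect and no enzyme for full effect; nearly all actives have a fitted effect of over 35% in size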
RECQ1 inh-1 – blocks DNA unwinding by human RECQ1. P46063. RECQ1 DNA unwinding, red fluorescence kinetic read. Potency, µM (series often up to 57.3 µM), for the others: top-dose activity, negative = inhibition, actives largely listed as inhibitors. 240,000 tested, 0.54% active. AID 2549;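 further: plate controls were vehicle for no effect and no enzyme for full effect; nearly all actives have a fitted effect of over 30% in size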
Target sequence (P46063 whole entry, looked up): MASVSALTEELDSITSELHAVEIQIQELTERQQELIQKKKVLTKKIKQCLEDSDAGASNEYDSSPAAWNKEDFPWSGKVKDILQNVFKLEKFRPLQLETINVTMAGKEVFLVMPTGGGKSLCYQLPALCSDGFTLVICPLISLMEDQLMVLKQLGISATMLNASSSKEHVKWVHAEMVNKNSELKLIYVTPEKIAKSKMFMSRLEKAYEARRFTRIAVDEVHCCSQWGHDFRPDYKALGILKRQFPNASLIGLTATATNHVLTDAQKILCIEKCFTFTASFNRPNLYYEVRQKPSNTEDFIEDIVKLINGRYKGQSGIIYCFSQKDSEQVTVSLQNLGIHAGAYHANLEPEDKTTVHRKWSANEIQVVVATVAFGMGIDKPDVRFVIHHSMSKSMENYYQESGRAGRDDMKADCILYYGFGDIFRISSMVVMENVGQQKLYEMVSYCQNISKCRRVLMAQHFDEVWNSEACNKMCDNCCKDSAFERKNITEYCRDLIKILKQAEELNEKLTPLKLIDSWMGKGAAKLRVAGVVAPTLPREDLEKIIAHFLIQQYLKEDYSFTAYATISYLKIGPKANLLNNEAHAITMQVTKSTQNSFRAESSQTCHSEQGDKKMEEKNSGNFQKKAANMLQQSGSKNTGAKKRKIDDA
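50 nM RECQ1T1 preincubated 15 min with compound in Tris pH 8.0 buffer with MgCl2, DTT, Tween-20 and 2.5 ug/ml poly(dI-dC); started with 200 nM TAMRA/BHQ-2 forked duplex and 2 mM ATP. Unwinding read as fluorescence (525/598 nm), two reads 2 h apart.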
KAT2A inh – inhibitors of human GCN5L2 histone acetyltransferase. GCN5L2 HAT assay, ThioGlo1 CoA-SH fluorescence. Potency, µM (titrated, usually from 58.9 µM), inactives show top-dose activity change, negative = inhibition, actives largely listed as inhibitors. AID 504327. Q92830. 390,000 tested, 0.21% active
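Fluorescence readout, Ex340nm/Em540nm: ThioGlo1 (50uM final) reacts with free CoA thiol released as 20nM GCN5L2 acetylates H3(1-25) peptide (75uM) using acetyl-CoA (70uM). Compound and enzyme sat 15 min beforehand; 20 min room-temperature reaction.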
TDP1 inh – inhibitors of human tyrosyl-DNA phosphodiesterase TDP1; Potency, µM (top dose mostly 130 µM), for the others: at the top dose activity change, negative = inhibition, actives largely listed as inhibitors; AID 485290; Q9NUW8; recombinant TDP1, AlphaScreen DNA substrate cleavage; 350,000 tested, 0.28% active; further: nearly all actives have a fitted effect of over 40% in size
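Here, a 5' biotin and 3' phosphotyrosine-FITC DNA oligonucleotide reports Tdp1 activity: intact substrate bridges AlphaScreen beads, while cleavage leaves a 3' phosphate and drops signal. All incubations at room temperature.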
RECQ1 conf – confirmation of human RECQ1 helicase inhibitors; shares compounds with RECQ1 inh-1; RECQ1 helicase DNA unwinding, fluorescence; Potency, µM (series often up to 229 µM), without a hit: at the top dose activity change, negative = inhibition, usual class: inhibitors; 610 tested, 28% active; AID 2708; further: nearly all actives have a fitted effect of over 45% in size
ADP FP counter – counter-screen for RECQ1 inhibitors: ADP displacement. 530 tested, 27% active. Potency, µM (titrated, usually from 228 µM), inactives show at the top dose activity change, negative = inhibition, usual class: inhibitors. ADP fluorescence polarization displacement counterscreen. shares compounds with RECQ1 inh-1; further: nearly all actives have a fitted effect of over 45% in size
RECQ1 inh-2 – blocks human RECQ1 DNA unwinding; shares compounds with RECQ1 inh-1; recombinant RECQ1 DNA unwinding, red fluorescence; Potency, µM (highest dose often 119 µM), without a hit: top-dose activity, negative = inhibition, hits mostly inhibitors; 1,100 tested, 15% active; further: nearly all actives have a fitted effect of over 50% in size
Starred values were filed as active, the others as inactive; i = inactive; ? = inconclusive; . = not tested or not shown; [ ] = dose if it differs, or a comment. Compounds with a hit are over-represented: about 0.87% of the library has one in this group of screens. The call rests on the fitted dose curve; in most records, active means well fitted curve in the direction sought with a large enough effect; inconclusive means small, poorly fitted or top-dose-only effect, or another doubt; inactive means no such curve, though single readings can be large; an effect the other way counts as inactive or inconclusive. Unless noted, on the % scale 0 is the no-effect control and ±100 the full control effect; potency means the concentration at half of the fitted maximal effect.

SMILES | APE1 inh | BLM inh | RECQ1 inh-1 | KAT2A inh | TDP1 inh | RECQ1 inh-2 | others
Cc1c(-n2c(SC(C)C(=O)NC(N)=O)nc3ccccc3c2=O)c(=O)n(-c2ccccc2)n1C (configuration not stated) | 4% | 4% | -2% | -11% | 4% | . | RECQ1 conf=1%;ADP FP counter=5%
CCC(c1nnnn1Cc1ccco1)N(Cc1cc2cc(C)cc(C)c2[nH]c1=O)CC1CCCO1 (configuration not stated) | -8% | -10% | ? | -22% | 1% | -7%
COc1ccc(-c2csc(NC(=O)c3ccc(S(=O)(=O)N4CCc5ccccc5C4)cc3)n2)cc1 | 12% | 2% | -4% | -3% | 2% | . | RECQ1 conf=-7%;ADP FP counter=5%
COC(=O)c1ccc(-c2csc(NC(=O)c3ccc(S(=O)(=O)N4CCc5ccccc5C4)cc3)n2)cc1 | -1% | -2% | 2% | -3% | -2% | . | RECQ1 conf=8%;ADP FP counter=16%
COCCCNC(=O)c1cnc2c(-c3ccc(F)cc3)c(C)nn2c1C | . | 2% | . | -1% | 5% | .
Cc1c(-n2c(SCC(C)C)nc3ccccc3c2=O)c(=O)n(-c2ccccc2)n1C | 0% | 0% | i | 1% | 0% | .
Nc1ncnc2c1ncn2COC(CO)CO | . | . | . | . | 0% | . | RECQ1 conf=-6%[69.1 µM]
O=C(CNC(=O)C1CCCCC1)OC(C(=O)Nc1cc(C(F)(F)F)ccc1Cl)c1ccccc1 (configuration not stated) | . | . | . | . | 0% | .
O=C1CSC(=S)N1Cc1cccnc1 | ? | -6% | 25µM* | -3% | 9% | ?
COc1ccc(OCC(=O)Nc2nc3ccc(NC(C)=O)cc3s2)cc1 | 6% | -25% | ? | -2% | . | ?
CN1/C(=C\C(=S)NC(=O)c2ccccc2Cl)C(C)(C)c2ccccc21 | -5% | -4% | 25µM* | -7% | 11% | ?
Cc1c(NC(=O)C(C)OC(=O)CC2Sc3ccccc3NC2=O)c(=O)n(-c2ccccc2)n1C (configuration not stated) | 17% | -10% | -8% | -10% | 0% | . | RECQ1 conf=-2%;ADP FP counter=-12%
Cc1ccc(S(=O)(=O)Nc2ccc(NC(=O)c3cccs3)cc2)cc1 | -4% | -14% | -12% | -3% | 0% | .
CCCCNC(=O)c1onc(CSc2cccc3ccccc23)c1C(=O)O | 1% | -3% | 6% | -17% | 3% | . | RECQ1 conf=?;ADP FP counter=-4%
O=C(Cc1cnn(-c2ccccc2)c1)c1ccc(O)c(O)c1O | ? | -10% | 3.2µM* | -7% | -1% | . | RECQ1 conf=-2%[114 µM];ADP FP counter=30%[91.9 µM]
Cc1ccc(NS(=O)(=O)c2cc3c(cc2N2CCCCC2)NC(=O)CC3)cc1C | . | . | . | . | 0% | .
O=C(CSc1ncnc2scc(-c3ccccc3)c12)N1CCN(Cc2ccc3c(c2)OCO3)CC1 | 0% | -17% | 13µM* | ? | 8% | -24% | RECQ1 conf=?
CC(=O)Nc1cc(O)c2nonc2c1O | . | . | . | . | 0% | .
O=C(O)CCCC(=O)N1CCc2cc(S(=O)(=O)NCc3ccccc3)ccc21 | 9% | 1% | -10% | -3% | -2% | . | RECQ1 conf=-8%;ADP FP counter=11%
COc1ccc(NC(=O)c2cc3c(C)nn(-c4ccccc4)c3s2)c(OC)c1 | . | -2% | . | 18% | . | .
Cc1cc(C(F)(F)F)n2[nH]c(=O)c(N=Nc3ccccc3)c2n1 | 0% | 3% | 10µM* | -21% | 10% | . | RECQ1 conf=3%[114 µM];ADP FP counter=13%[91.9 µM]
CCOC(=O)c1ccccc1NC(=O)COC(=O)CCCOc1ccccc1 | -5% | . | . | -8% | . | .
